# Source: PubChem BioAssay
# HepG2 tox: kills HepG2 cells in TGF-b inhibitor counter-screen. HepG2 CAGA-GFP viability, ATP luminescence, 18 h. Potency, µM (highest dose often 46.1 µM), for inactives: at the top dose activity change, negative = cytotoxicity, hits mostly cytotoxic. 410,000 tested, 0.76% active. AID 588856
#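 CellTiter-Glo luminescence gave cytotoxicity after 18 hours at 37 degrees C. The cells were HepG2 CAGA-GFP in 1% FBS DMEM, stimulated with 500 pg/mL TGF-beta after compound addition. %Activity was normalised to no-cell wells (complete cell-killing) and DMSO (no toxicity), and curves were fitted and classified.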
# TGFb SMAD3 inh: TGF-b pathway inhibition | Potency, µM (top dose mostly 46.1 µM), for inactives: at the highest dose activity, negative = inhibition, actives largely listed as inhibitors | AID 588855 | 410,000 tested, 1.2% active | HepG2 CAGA-GFP TGF-b/SMAD3 reporter, GFP fluorescence, 18 h; TGF-beta stimulated, 500 pg/mL final; also: % is scaled to controls: 0 for no effect and ±100 for the full control effect; nearly all actives have a fitted effect of over 65% in size
#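 TGF-beta reporter screen: HEPG2 CAGA-GFP, 1% FBS, 500 pg/mL TGF-beta final, 18 h; per-cell GFP summed per well; curves fitted and categorized by class.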
# KB-V1 MDR tox: kills drug-selected multidrug resistant KB-V1 cells | KB-V1 MDR cells viability, CellTiter-Glo, 72 h | Potency, µM (highest dose often 46.1 µM), hits mostly cytotoxic | 400,000 tested, 3.4% active | AID 1347076; also: % is scaled to controls: 0 for no effect and ±100 for the full control effect; nearly all actives have a fitted effect of over 60% in size
#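 Cells of the MDR subline KB-V1 are plated, dosed with compound at multiple concentrations, and incubated 72 h at 37 degrees C; CellTiter-Glo is then added and luminescence read after 10 min.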
# HT1080-NT tox: kills 2HG-producing HT-1080-NT fibrosarcoma cells; AID 686970; HT-1080-NT fibrosarcoma viability, CellTiter-Glo ATP luminescence, 48 h; 360,000 tested, 1.6% active; Potency, µM (highest dose often 46.1 µM), without a hit: top-dose activity, negative = less viability, actives largely listed as cytotoxic;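 also: NT is the 2HG producing partner of a matched IDH1 knockdown line; 0% = DMSO-treated cells and -100% = media-only wells without cells; nearly all actives have a fitted effect of over 55% in size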
#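 Read-out is CellTiter-Glo luminescence after 10 minutes at room temperature, following 48 hours' compound treatment of HT-1080-NT cells (750 cells/well, RPMI, 5% FBS, 37 degrees C).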
# KB-3-1 tox: KB-3-1 parental cell cytotoxicity | KB-3-1 viability, CellTiter-Glo ATP luminescence, 72 h | Potency, µM (highest dose often 46.1 µM), most hits filed as cytotoxic | 400,000 tested, 1.4% active; also: % is scaled to controls: 0 for no effect and ±100 for the full control effect; nearly all actives have a fitted effect of over 60% in size
#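 Multi-concentration cytotoxicity screen in KB-3-1 cells grown in DMEM lacking phenol red with 10% FBS. After 72 h at 37 °C with compound, ATP-dependent luminescence was recorded.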
# HT1080 IDH1KD tx: HT-1080 IDH1 knockdown cell toxicity (counter line). HT-1080 IDH1 knockdown viability, ATP luminescence, 48 h. Potency, µM (titrated, usually from 46.1 µM), for inactives: at the top dose activity, negative = toxicity, usual class: cytotoxic. 360,000 tested, 2% active;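 also: 0% = DMSO wells and -100% = cell-free medium wells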
#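 Luminescent ATP read-out (CellTiter-Glo, 10 min at room temperature) after 48 h compound exposure at 37 °C gave viability of IDH1-knockdown HT-1080 cells. Activity was normalised to DMSO and cell-free wells, then fitted as concentration-response curves.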
# Starred values were filed as active, the others as inactive; i = inactive; ? = inconclusive; . = no result given; ! = not confirmed by another sample; [ ] = dose if it differs, or a comment. Sampled rows, rich in hits. Any-hit rate of the full collection: about 6.6%. Calls follow the shape of the dose curve; as a rule, active = well fitted curve in the direction sought with a large enough effect; inconclusive = small, poorly fitted or top-dose-only effect, or another doubt; inactive = no such curve, though single readings can be large; an effect the other way counts as inactive or inconclusive. Potency is read from the fitted curve at half-maximal effect.
SMILES,HepG2 tox,TGFb SMAD3 inh,KB-V1 MDR tox,HT1080-NT tox,KB-3-1 tox,HT1080 IDH1KD tx
NC(=O)C1C(=O)c2ccccc2C1(C[N+](=O)[O-])c1ccccc1 (centres undefined),-14%,7%,i,-2%,i,-2%
CC(C)=CCC[C@H](C)CC1Cc2[nH]c(=S)[nH]c(=O)c2C(c2ccc(F)cc2)O1 (some centres undefined),14µM*,13µM*,i,1%,i,0%
O=C(CSc1ncnc2sc3c(c12)CCCCC3)NCc1ccco1,-2%,?,?,?,7.3µM*!,16µM*
Cc1ccc(-c2nc(N/N=C/c3cccnc3)c3ccccc3n2)cc1,14µM*,?,?,11µM*,?,?
Cc1cc(OC2CCCCC2)nc(NCc2ccccc2)n1,19%,4%,i,18%,i,16%
CC(/C=N/N1CCN(c2ccccn2)CC1)=C\c1ccccc1,-3%,-9%,21µM*,14%,i,20%
Cc1ccc2nc(N3CC(=O)Nc4ccccc43)nc(-c3ccccc3)c2c1,-6%,0%,?,18µM*,i,16µM*
O=C(Nc1cccc(-c2nnc(-c3ccccc3)o2)c1)c1ccco1,-3%,2%,2.9µM*,9%,i,21%
COc1ccc(NC(=O)C(C(C)C)N2Cc3ccccc3C2=O)cc1 (centres undefined),7%,?,?,.,i,.
CCN(CC)S(=O)(=O)c1ccc2c(c1)N(CC(=O)NCCCN1CCN(c3cc(C)ccc3C)CC1)C(=O)CO2,16µM*,?,?,.,i,.
COc1ccc(OC)c(C(=O)CSc2nnc(C3CC3)n2C2CC2)c1,-34%,-5%,i,4%,16µM*,0%
O=C(CCNc1ccc(Cc2ccncc2)cc1)c1cccc([N+](=O)[O-])c1,-13%,-9%,i,-6%,i,?
CC(C)[C@H](NC(=O)c1ccccc1)C(=O)OCC(=O)N1CCc2ccccc2C1,4%,-9%,9.2µM*,-3%,i,-3%
O=C(NCc1cccs1)c1noc2c1CCCC2,-4%,-4%,i,?,i,18µM*
CCN(CC)CCNC(C(=O)Nc1cc(C(F)(F)F)ccc1Cl)c1ccccc1 (centres undefined),-28%,0%,?,0%,i,8%
COc1cccc(Cn2ncc3c4sc(SC)cc4n(C)c3c2=O)c1,.,.,i,.,i,.
Cc1cc(Cl)c(OCCCNC2CCCC2)c(Br)c1,-52%,?,?,?,i,21µM*
O=C(C[n+]1ccc(Cl)c2ccc(Cl)cc21)c1ccc(F)cc1,-7%,-10%,i,.,?,.
COC(=O)c1ccc(Oc2cc(C)nc(Cl)n2)cc1,12%,33%,i,-1%,i,14%
O=C(CSc1nnc(CNC(=O)c2ccccc2)n1-c1cccc(Cl)c1)Nc1ccccc1F,-3%,?,i,.,i,.
COc1cc(C(=O)N2CCN(c3cccc(C)c3C)CC2)cc(OC)c1OC,-16%,?,2.6µM*,1.2µM*,0.82µM*,0.82µM*
COc1ccc(Nc2c3c(nc4ccccc24)CCCC3)cc1OC,-12%,?,?,?,?,?
Cc1ccc(NC(=O)CCC(=O)N2Cc3ccccc3Oc3ncccc32)cc1,11%,2%,i,.,i,.
Cc1c(C(=O)N/N=C/C(C)C)[nH]c2c([N+](=O)[O-])cccc12,-26%,-29%,?,?,?,2.6µM*
COc1ccc(N2CCN(C(=O)c3cccc(N4C(=O)C5CC=CC(C)C5C4=O)c3)CC2)cc1 (centres undefined),-5%,-1%,18µM*,14%,i,0%
SMILES,HepG2 tox,TGFb SMAD3 inh,KB-V1 MDR tox,HT1080-NT tox,KB-3-1 tox,HT1080 IDH1KD tx
CC(=O)Nc1ccc(CNc2nc3cc(-c4ccc(F)cc4)sc3c(=O)n2C)cc1,-20%,1%,i,-8%,i,-1%
O=C(c1ccccc1NS(=O)(=O)c1ccc(F)cc1F)N1CCCCC1,-1%,8%,i,18%,i,-3%
CN(C)S(=O)(=O)c1cccc(NC(=O)c2cccc(NS(=O)(=O)c3ccccc3)c2)c1,-22%,?,?,?,12µM*,?
CCC(C(=O)NC(C)(C)C)N(C(=O)Cn1nnc(-c2ccccc2F)n1)c1cccc2c1CCCC2 (centres undefined),-9%,-9%,1.6µM*,5%,i,4%
Cc1nc(NC(=O)CN(C)S(=O)(=O)c2ccc(Br)cc2)sc1C,-32%,22%,18µM*,0%[9.24 µM],i,-16%
Cc1ccc(C(=O)c2oc3ccccc3c2NC(=O)c2cc(-c3cc(C)ccc3O)n[nH]2)cc1,0%,-11%,?,29%,?,9%
Cc1cc(C)nc(N2CCCC(C(=O)Nc3ccc4c(c3)OCO4)C2)n1 (centres undefined),-76%,-2%,23µM*,2%,i,0%
COC(=O)C1=C(Nc2ccc(C)cc2)C=C(C)C(C(=O)OC)C1c1ccc(OC)cc1 (centres undefined),-22%,0%,i,?,i,?
Cc1nnc(NC(=O)CSc2nnc3scc(-c4ccc(C)c(C)c4)n23)s1,-47%,-4%,21µM*,-1%,i,2%
COc1ccc(-c2nc3scc(CCNS(=O)(=O)c4cccs4)n3n2)cc1,-13%,-7%,.,.,.,.
COc1ccc(NC(=O)CCCn2c(=O)c3sccc3n(Cc3ccccc3C)c2=O)cc1,-3%,2%,9.2µM*,13%,i,-4%
O=C(N/N=C/c1ccc(-c2cccc(C(F)(F)F)c2)o1)c1ccccc1Br,-15%,20µM*,i,-19%,i,?
COc1cccc(NC(=O)Cn2cnc3c(nc4n3CCCCC4)c2=O)c1,-8%,-3%,i,.,i,.
CN(C)CCCN(C(=O)CCc1ccccc1)c1nc2ccc(F)cc2s1,-40%,0%,i,-5%,i,-4%
COc1ccc(N2CCN(C(=O)c3[nH]c(C(F)(F)F)nc3-c3ccccc3)CC2)cc1,-5%,8%,i,-30%,i,?
NC(=O)c1ccc(Oc2cccc3cccnc23)c([N+](=O)[O-])c1,7%,3%,i,-23%,i,-4%
Cc1ccc(F)c(NC(=O)/C(C#N)=C(\O)c2ccc(C(C)(C)C)cc2)c1,13µM*,13µM*,i,-28%,i,?
C[C@@H]1CN([C@H](C)CO)C(=O)CCCn2nncc2CO[C@@H]1CN(C)S(=O)(=O)c1cn(C)cn1,11µM*,-22%,i,-8%,i,-3%
